Reference: PubChem BioAssay (Tox21)
Results filed as inconclusive are left out. The source made the active and inactive calls. Unless noted, calls follow the shape of the dose curve; as a rule, active = well fitted curve in the direction sought with a large enough effect in the repeat runs; inconclusive = weak or mixed curves; inactive = no such curve, though single readings can be large; an effect the other way counts as inactive or inconclusive.

Columns and labels:
[1] = qHTS assay to identify aromatase inhibitors - cell viability counter screen (AID 743084);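 also: cells stimulated with testosterone during compound exposure; nearly all actives have a fitted effect of over 55% in size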
[2] = target: Aryl hydrocarbon receptor (Homo sapiens) (UniProt P35869); assay: qHTS assay to identify small molecule that activate the aryl hydrocarbon receptor (AhR) signaling pathway (AID 743085);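 also: HG2L7.5c1 human HepG2 liver cells with stably integrated DRE-driven firefly reporter; series mostly up to about 70 µM; nearly all actives have a fitted effect of over 15% in size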
Aryl hydrocarbon receptor (Homo sapiens), sequence (P35869 whole entry, looked up): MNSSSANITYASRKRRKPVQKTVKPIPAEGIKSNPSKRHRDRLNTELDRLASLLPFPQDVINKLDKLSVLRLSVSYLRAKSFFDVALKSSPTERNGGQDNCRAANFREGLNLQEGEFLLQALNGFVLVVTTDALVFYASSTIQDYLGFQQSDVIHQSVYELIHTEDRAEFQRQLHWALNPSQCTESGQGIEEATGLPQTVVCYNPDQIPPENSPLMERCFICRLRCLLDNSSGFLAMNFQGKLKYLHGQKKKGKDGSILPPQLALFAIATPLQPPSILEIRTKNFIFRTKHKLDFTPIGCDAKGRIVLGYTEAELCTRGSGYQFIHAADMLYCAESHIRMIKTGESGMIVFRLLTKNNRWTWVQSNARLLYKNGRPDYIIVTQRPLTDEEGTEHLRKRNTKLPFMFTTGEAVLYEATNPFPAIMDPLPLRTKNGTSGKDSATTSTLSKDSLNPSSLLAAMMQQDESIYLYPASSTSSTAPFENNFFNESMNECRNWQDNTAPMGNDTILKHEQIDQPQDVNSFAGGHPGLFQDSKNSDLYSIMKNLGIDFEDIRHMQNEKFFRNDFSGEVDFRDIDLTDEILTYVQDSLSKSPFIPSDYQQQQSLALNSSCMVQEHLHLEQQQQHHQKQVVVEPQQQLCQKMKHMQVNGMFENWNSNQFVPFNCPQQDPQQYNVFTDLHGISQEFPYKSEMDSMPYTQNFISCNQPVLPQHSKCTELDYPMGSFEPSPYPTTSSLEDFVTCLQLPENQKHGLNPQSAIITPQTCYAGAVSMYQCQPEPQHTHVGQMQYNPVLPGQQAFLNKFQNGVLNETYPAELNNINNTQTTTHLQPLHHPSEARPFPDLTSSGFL
Outline: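 24 h compound exposure, 37C, HepG2-derived HG2L7.5c1 cells with DRE-responsive luciferase. Readouts: fluorescence viability, then luminescence at room temperature after 30 min.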

[3] = qHTS assay to identify small molecule that activate the aryl hydrocarbon receptor (AhR) signaling pathway - cell viability counter screen (AID 743086);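 also: HepG2 liver cells carrying the AhR DRE luciferase reporter; series mostly up to about 70 µM; nearly all actives have a fitted effect of over 45% in size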
Outline: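 HepG2-AhR-luc (HG2L7.5c1) cells, 4000/well, treated 24 h at 37 C with compound; viability measured as CellTiter-Fluor fluorescence after 30 min in the same wells as the luciferase read.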

[4] = target: Peroxisome proliferator-activated receptor gamma (Homo sapiens) (UniProt P37231); assay: qHTS assay to identify small molecule antagonists of the peroxisome proliferator-activated receptor gamma (PPARg) signaling pathway (AID 743191; calls by dose curve; also: series mostly up to about 63 µM; nearly all actives have a fitted effect of over 30% in size)
Peroxisome proliferator-activated receptor gamma (Homo sapiens), sequence (P37231 whole entry, looked up): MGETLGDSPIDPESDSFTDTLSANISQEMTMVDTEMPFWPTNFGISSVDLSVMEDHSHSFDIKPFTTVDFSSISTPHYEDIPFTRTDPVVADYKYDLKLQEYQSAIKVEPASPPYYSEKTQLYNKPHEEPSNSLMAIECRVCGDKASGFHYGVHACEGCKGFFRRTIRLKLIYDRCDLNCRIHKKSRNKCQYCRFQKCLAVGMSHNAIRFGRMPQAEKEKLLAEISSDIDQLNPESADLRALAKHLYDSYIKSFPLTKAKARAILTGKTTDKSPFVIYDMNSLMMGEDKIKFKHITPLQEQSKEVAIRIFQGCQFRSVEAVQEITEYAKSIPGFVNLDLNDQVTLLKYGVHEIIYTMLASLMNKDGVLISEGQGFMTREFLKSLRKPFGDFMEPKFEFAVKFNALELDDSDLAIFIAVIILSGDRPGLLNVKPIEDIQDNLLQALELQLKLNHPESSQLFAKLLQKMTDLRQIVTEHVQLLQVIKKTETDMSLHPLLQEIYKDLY
Outline: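 GeneBLAzer PPARg UAS-bla HEK293H cells, 5 h post-plating, exposed to compounds 17 h at 37C. LiveBLAzer B/G FRET substrate added for 1 h at room temperature; beta-lactamase reporter read by fluorescence intensity.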

[5] = qHTS assay to identify small molecule antagonists of the peroxisome proliferator-activated receptor gamma (PPARg) signaling pathway - cell viability counter screen (AID 743194); also: nearly all actives have a fitted effect of over 55% in size
Outline: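 Cytotoxicity counter screen in PPARg-bla HEK293H cells, same wells as reporter assay. Compounds plus 50 nM rosiglitazone (final) for 17 h at 37 C, then viability read by CellTiter-Glo luminescence.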

[6] = qHTS assay for small molecule agonists of the antioxidant response element (ARE) signaling pathway (AID 743202; active = well fitted activation curve with a large enough effect in the signal ratio in the repeat runs, not every such curve was filed as active; the % refers to the signal ratio)
Outline: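 HepG2 ARE-bla reporter line, 2,000 cells/well; 5 h preincubation 37 C/5% CO2; compound (DMSO) 16 h 37 C; B/G FRET substrate 2 h RT; fluorescence intensity.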

[7] = qHTS assay for small molecule agonists of the antioxidant response element (ARE) signaling pathway - cell viability counter screen (AID 743203; calls by dose curve; also: nearly all actives have a fitted effect of over 55% in size)
Outline: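 Measured in the same wells as the beta-lactamase ARE reporter, this read-out is CellTiter-Glo luminescence from HepG2 ARE-bla cells given compounds for 16 hrs.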

[8] = qHTS assay for small molecule activators of the heat shock response signaling pathway - cell viability counter screen (AID 743209); also: nearly all actives have a fitted effect of over 50% in size
Outline: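 Same-well multiplex: after 2.5 h room-temperature incubation with LiveBLAzer B/G substrate and fluorescence reading, CellTiter-Glo reagent was added to HSE-bla HeLa cells that had received compound for 5 h at 37 C; luminescence read after 30 min.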

[9] = qHTS assay to identify small molecule agonists of the peroxisome proliferator-activated receptor delta (PPARd) signaling pathway - cell viability counter screen (AID 743211); also: nearly all actives have a fitted effect of over 55% in size
Outline: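 Luminescent ATP viability assay (CellTiter-Glo, 30 min RT) in UAS-bla HEK293H cells carrying the PPAR delta reporter construct, 3000 cells/well, after a 17 h compound treatment at 37 C.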

[10] = target: Peroxisome proliferator-activated receptor delta (Homo sapiens) (UniProt Q03181); assay: qHTS assay to identify small molecule agonists of the peroxisome proliferator-activated receptor delta (PPARd) signaling pathway (AID 743212; calls by dose curve)
Peroxisome proliferator-activated receptor delta (Homo sapiens), sequence (Q03181 whole entry, looked up): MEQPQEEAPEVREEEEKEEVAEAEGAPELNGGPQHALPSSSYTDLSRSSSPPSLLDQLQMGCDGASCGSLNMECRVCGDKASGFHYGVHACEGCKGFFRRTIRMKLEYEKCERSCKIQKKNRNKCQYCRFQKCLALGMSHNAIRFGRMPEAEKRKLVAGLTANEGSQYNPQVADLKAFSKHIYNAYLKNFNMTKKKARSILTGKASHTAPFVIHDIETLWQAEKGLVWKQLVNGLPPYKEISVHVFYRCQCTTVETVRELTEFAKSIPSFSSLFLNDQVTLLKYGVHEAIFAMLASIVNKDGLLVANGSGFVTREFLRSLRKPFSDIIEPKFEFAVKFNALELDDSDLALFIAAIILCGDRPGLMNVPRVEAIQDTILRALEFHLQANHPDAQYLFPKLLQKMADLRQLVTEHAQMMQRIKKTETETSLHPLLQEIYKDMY
Outline: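 Read-out: beta-lactamase FRET fluorescence after 2 h room-temperature incubation with LiveBLAzer B/G substrate. Cells were HEK293H carrying a UAS-bla reporter for PPARd, treated at 37 C with DMSO-dissolved compounds.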

[11] = qHTS assay to identify small molecule antagonists of the peroxisome proliferator-activated receptor delta (PPARd) signaling pathway - cell viability counter screen (AID 743213); also: nearly all actives have a fitted effect of over 50% in size
Outline: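 HEK293H cells with the PPARd UAS-bla reporter, co-treated 17 h at 37 C with compounds and L165041 (300 nM final), were lysed with CellTiter-Glo. Luminescence indicated viable cell content.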

[12] = target: Bile acid receptor (Homo sapiens) (UniProt Q96RI1); assay: qHTS assay to identify small molecule antagonists of the farnesoid-X-receptor (FXR) signaling pathway (AID 743217; active = well fitted inhibition curve with a large enough effect in the signal ratio in the repeat runs, not every such curve was filed as active; the % refers to the signal ratio)
Bile acid receptor (Homo sapiens), sequence (Q96RI1 whole entry, looked up): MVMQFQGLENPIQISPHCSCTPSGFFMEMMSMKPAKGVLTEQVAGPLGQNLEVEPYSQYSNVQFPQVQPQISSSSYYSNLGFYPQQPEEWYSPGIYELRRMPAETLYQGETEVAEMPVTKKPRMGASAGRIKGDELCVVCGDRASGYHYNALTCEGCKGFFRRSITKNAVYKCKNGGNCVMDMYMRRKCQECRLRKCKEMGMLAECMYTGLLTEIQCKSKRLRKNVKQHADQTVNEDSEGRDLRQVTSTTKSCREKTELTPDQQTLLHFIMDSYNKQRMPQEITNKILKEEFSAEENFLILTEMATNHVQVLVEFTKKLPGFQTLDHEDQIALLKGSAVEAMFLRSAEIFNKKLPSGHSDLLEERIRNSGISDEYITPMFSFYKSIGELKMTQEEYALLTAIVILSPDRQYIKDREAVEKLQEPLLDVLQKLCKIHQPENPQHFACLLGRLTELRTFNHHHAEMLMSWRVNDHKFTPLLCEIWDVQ
Outline: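 FRET fluorescence after 2 h room-temperature LiveBLAzer loading gives the readout. Prior step: FXR-bla HEK 293T cells, seeded and incubated 5 h, received test compounds plus 50 uM final CDCA for 16 h at 37 °C.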

[13] = target: Bile acid receptor (Homo sapiens) (UniProt Q96RI1); assay: qHTS assay to identify small molecule agonists of the farnesoid-X-receptor (FXR) signaling pathway (AID 743220; active = well fitted activation curve with a large enough effect in the signal ratio in the repeat runs, not every such curve was filed as active; the % refers to the signal ratio)
Outline: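 FXR-UAS-bla HEK 293T cells carrying a UAS-driven beta-lactamase reporter were plated for 5 h at 37C/5% CO2, then exposed to DMSO-dissolved Tox21 10K compounds for 16 h at 37C. A LiveBLAzer B/G FRET substrate was loaded for 2 h at room temperature before fluorescence reading.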

[14] = qHTS assay to identify small molecule antagonists of the farnesoid-X-receptor (FXR) signaling pathway - cell viability counter screen (AID 743221; active = well fitted cell-killing curve with a large enough effect in the repeat runs, not every such curve was filed as active; also: nearly all actives have a fitted effect of over 50% in size)
Outline: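 In GeneBLAzer FXR-UAS-bla HEK 293T cells stimulated with 50 uM chenodeoxycholic acid (final), compounds acted for 16 h at 37 C. Viability was assessed afterwards by CellTiter-Glo luminescence.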

[15] = target: Vitamin D3 receptor (Homo sapiens) (UniProt P11473); assay: qHTS assay to identify small molecule antagonists of the vitamin D receptor (VDR) signaling pathway (AID 743223; active = well fitted inhibition curve with a large enough effect in the signal ratio in the repeat runs, not every such curve was filed as active; the % refers to the signal ratio)
Vitamin D3 receptor (Homo sapiens), sequence (P11473 whole entry, looked up): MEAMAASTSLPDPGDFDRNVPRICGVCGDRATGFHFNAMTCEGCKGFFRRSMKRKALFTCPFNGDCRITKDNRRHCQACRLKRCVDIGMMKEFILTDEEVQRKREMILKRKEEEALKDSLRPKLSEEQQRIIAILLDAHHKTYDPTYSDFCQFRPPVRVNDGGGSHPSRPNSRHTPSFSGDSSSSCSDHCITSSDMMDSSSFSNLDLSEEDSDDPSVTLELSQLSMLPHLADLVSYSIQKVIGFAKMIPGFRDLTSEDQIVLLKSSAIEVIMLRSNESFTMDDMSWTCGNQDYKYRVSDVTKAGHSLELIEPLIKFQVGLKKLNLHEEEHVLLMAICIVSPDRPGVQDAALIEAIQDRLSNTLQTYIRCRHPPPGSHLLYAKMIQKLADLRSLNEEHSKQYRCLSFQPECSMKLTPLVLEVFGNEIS
Outline: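 Agonist 1alpha,25-dihydroxyvitamin D3 (3 nM in well) was added with each compound to VDR-bla cells preincubated 4 h. Cells stood 16 h at 37C, then FRET substrate 2 h at room temperature; fluorescence intensity recorded.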

[16] = target: Peroxisome proliferator-activated receptor gamma (Homo sapiens) (UniProt P37231); assay: qHTS assay to identify small molecule agonists of the peroxisome proliferator-activated receptor gamma (PPARg) signaling pathway (AID 743094; active = well fitted activation curve with a large enough effect in the signal ratio in the repeat runs, not every such curve was filed as active; the % refers to the signal ratio)
Outline: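 Cell-based bla reporter, HEK293H background, PPARg-driven UAS. Pre-incubation 5 h, 37C, 5% CO2. Compound 17 h, 37C. Substrate 1 h RT; fluorescence.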

[17] = qHTS assay for small molecule activators of the heat shock response signaling pathway (AID 743210; active = well fitted activation curve with a large enough effect in the signal ratio in the repeat runs, with a control signal flat, not every such curve was filed as active; the % refers to the signal ratio;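 also: HeLa cells with beta-lactamase reporter driven by heat shock elements; series mostly up to about 63 µM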)
Outline: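 Beta-lactamase reporter read-out: FRET substrate fluorescence after 2.5 h at RT, following 5 h compound treatment at 37 C of HeLa cells carrying HSE-driven bla reporter; quantitative HTS format.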

[18] = target: Peroxisome proliferator-activated receptor delta (Homo sapiens) (UniProt Q03181); assay: qHTS assay to identify small molecule antagonists of the peroxisome proliferator-activated receptor delta (PPARd) signaling pathway (AID 743215; active = well fitted inhibition curve with a large enough effect in the signal ratio in the repeat runs, not every such curve was filed as active; the % refers to the signal ratio;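 also: cells stimulated with agonist L165041 at 300 nM final during compound exposure; series mostly up to about 62 µM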)
Outline: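 Fluorescence from cleaved LiveBLAzer B/G FRET substrate (2 h, room temperature) reports PPARd-driven beta-lactamase in HEK293H UAS-bla cells. Cells had been treated 17 h at 37 C with compound plus 300 nM final L165041.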

[19] = qHTS assay to identify small molecule agonists of the farnesoid-X-receptor (FXR) signaling pathway - cell viability counter screen (AID 743218); also: nearly all actives have a fitted effect of over 45% in size
Outline: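 Readout: CellTiter-Glo luminescence, 30 min RT, multiplexed after the FXR-bla FRET reading. HEK 293T FXR-UAS-bla cells received compound 5 h post-plating and were incubated 16 h at 37 C.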

[20] = target: Vitamin D3 receptor (Homo sapiens) (UniProt P11473); assay: qHTS assay to identify small molecule agonists of the vitamin D receptor (VDR) signaling pathway (AID 743222; calls by dose curve)
Outline: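 Following 4 h attachment at 37C, VDR-bla cells (2,000 per well) received DMSO-dissolved compounds or controls. After 16 h incubation, LiveBLAzer B/G FRET substrate was added and fluorescence read 2 h later at room temperature.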

Measured: Potency

Cc1cccc(Nc2ccncc2S(=O)(=O)NC(=O)NC(C)C)c1
not listed: [16] | [17] | [18] | [19] | [20]
inactive: all other assays above

Nc1ccc(S(=O)(=O)Nc2ccccn2)cc1
not listed: [4] | [7] | [13] | [15]
inactive: all other assays above

C[C@@H]1C[C@H]2[C@@H]3C[C@H](F)C4=CC(=O)C=C[C@]4(C)[C@@]3(F)[C@@H](O)C[C@]2(C)[C@@]1(O)C(=O)CO
not listed: [4] | [10] | [11] | [12] | [13] | [16] | [17] | [18]
inactive: all other assays above

CC(C)CCCC(C)CC=O (stereo not drawn)
not listed: [4] | [12] | [13] | [15] | [17] | [18] | [20]
inactive: all other assays above

C=CCOC(=O)c1ccc(C(=O)OCC=C)c(C(=O)OCC=C)c1
not listed: [3] | [12] | [13] | [18]
inactive: all other assays above

FC(F)(F)c1ccc(Cl)cc1Cl
not listed: [4] | [10] | [11] | [12] | [13] | [17] | [18]
inactive: all other assays above

Cc1ncc([N+](=O)[O-])n1CC(O)CCl (stereo not drawn)
not listed: [4] | [8] | [10] | [18] | [20]
inactive: all other assays above

CCCCC(C)C(=O)O (stereo not drawn)
not listed: [4] | [12] | [13] | [17]
inactive: all other assays above

CCOC(=O)C(C)(C)C
not listed: [4] | [11] | [18]
inactive: all other assays above

CCC(C)(C)C1CCC(=O)CC1
not listed: [4] | [10] | [12] | [13]
inactive: all other assays above

CCC1Nc2cc(Cl)c(S(N)(=O)=O)cc2S(=O)(=O)N1 (stereo not drawn)
not listed: [4] | [8] | [9] | [16] | [17]
inactive: all other assays above

CN[C@@H]1[C@@H](O)[C@@H](O[C@@H]2[C@H](O)[C@H](O[C@H]3OC(CN)=CC[C@H]3N)[C@@H](N)C[C@H]2N)OCC1(C)O (stereo partly drawn)
not listed: [4] | [10] | [12] | [13] | [20]
inactive: all other assays above

NC(=O)NNC(N)=O
not listed: [4] | [5] | [6] | [10] | [13] | [15]
inactive: all other assays above
